From the supplement of paper PMC10849652
The full data set covers some 7,900 targets. This sample favours those with a hit. About 0.6% of all pairs of compound and target were hits. Unmarked numbers belong to inactive results.

What was measured:
Experiment in all cases: log2 fold change, soluble protein after heating vs DMSO (PISA); higher = thermal stabilisation; K562 cells, 10 uM, 30 min; active = over 0.2 and 3.5 SD of the protein, either way, in both replicates (recomputed)
erlotinib = compound: C#Cc1cccc(Nc2ncnc3cc(OCCOC)c(OCCOC)cc23)c1 [erlotinib]
In short: (§1)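 Soluble protein was quantified by TMTpro 16plex LC-MS/MS after channel sums were equalised. It was obtained as the supernatant after 21,000xg for 90 min from pooled aliquots of K562 cells (2×10^6 cells/mL, 10 μM compound, 30 min) heated for 3 min across 48°C-58°C and extracted in PBS with 0.5% NP-40 at 4°C. Thermal stability values are relative to control samples and come from duplicates. They are given as log2 fold changes.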

[1] = compound: C/C(=N\NC(=O)C1=CC(=CC=C1)S(=O)(=O)N2CCOCC2)/C3=C(C=CC(=C3)Cl)O
In short: as §1

[2] = compound: C1=CC(=C(C=C1Cl)C2=NC3=NC=CN=C3C(=N2)NC4=CC=NC=C4)F
In short: as §1

[3] = compound: C1=CC(=CC=C1C2=NC3=C(N2)C=C(C=C3)C(=O)N)OC4=CC=C(C=C4)Cl
In short: as §1

[4] = compound: C1=CC2=C(C=CC(=C2)/C=C\3/C(=O)NC(=NCC4=CC=CS4)S3)N=C1
In short: as §1

[5] = compound: C1=CC2=NC=CN=C2C=C1/C=C/3\C(=O)NC(=O)S3
In short: as §1

[6] = compound: C1=CC=C(C=C1)C2=NC(=C(N2)C3=CC=NC=C3)C4=CC(=C(C=C4)Cl)O
In short: as §1

[7] = compound: C1=CC=C2C(=C1)C3=NNC4=CC=CC(=C43)C2=O
In short: as §1

[8] = compound: C1CCN(C1)C(=O)NC2=CC=CC(=C2)NC3=NC=C(C(=N3)NCCC4=CN=CN4)Br
In short: as §1

[9] = compound: C1CN(CCC1(CC2=CC=C(C=C2)Cl)N)C3=NC=NC4=C3C=CN4
In short: as §1

Chain of UniProt P85037 (P85037 whole entry, looked up): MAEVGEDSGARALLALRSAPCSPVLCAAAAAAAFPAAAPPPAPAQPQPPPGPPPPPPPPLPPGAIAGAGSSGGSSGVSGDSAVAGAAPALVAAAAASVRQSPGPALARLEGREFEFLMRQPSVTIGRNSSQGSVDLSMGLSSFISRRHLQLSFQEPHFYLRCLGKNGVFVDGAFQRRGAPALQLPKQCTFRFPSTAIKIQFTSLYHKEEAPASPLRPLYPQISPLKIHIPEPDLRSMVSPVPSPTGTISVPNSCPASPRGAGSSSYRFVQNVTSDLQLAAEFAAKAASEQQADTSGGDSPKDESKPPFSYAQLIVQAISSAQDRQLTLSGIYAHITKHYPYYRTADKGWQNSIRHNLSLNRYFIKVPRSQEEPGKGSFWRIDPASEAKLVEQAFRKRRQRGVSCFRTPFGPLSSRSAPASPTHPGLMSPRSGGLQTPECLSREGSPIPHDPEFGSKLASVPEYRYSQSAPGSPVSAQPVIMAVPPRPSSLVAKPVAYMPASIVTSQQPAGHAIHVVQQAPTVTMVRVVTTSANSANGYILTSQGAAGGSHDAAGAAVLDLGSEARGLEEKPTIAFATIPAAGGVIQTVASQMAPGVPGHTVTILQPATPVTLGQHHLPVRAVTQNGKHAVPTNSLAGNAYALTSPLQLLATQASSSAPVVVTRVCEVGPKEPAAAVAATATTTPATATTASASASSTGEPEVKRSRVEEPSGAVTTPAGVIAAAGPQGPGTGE
Chain of UniProt P09105 (P09105 whole entry, looked up): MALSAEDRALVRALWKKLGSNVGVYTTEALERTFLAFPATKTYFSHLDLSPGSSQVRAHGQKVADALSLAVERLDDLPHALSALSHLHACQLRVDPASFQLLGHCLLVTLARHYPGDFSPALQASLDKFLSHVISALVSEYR
Chain of UniProt P39748 (P39748 whole entry, looked up): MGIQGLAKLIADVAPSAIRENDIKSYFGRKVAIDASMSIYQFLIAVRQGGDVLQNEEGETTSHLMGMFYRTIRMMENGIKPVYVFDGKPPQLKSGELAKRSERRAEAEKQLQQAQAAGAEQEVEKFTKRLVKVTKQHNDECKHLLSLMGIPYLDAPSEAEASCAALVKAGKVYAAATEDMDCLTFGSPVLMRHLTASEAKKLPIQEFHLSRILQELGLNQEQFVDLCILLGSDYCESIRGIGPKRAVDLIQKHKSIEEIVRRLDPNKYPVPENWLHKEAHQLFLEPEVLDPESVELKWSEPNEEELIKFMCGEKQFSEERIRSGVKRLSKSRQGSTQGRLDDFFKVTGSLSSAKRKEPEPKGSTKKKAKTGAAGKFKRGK
Chain of UniProt Q9P2D3 (Q9P2D3 whole entry, looked up): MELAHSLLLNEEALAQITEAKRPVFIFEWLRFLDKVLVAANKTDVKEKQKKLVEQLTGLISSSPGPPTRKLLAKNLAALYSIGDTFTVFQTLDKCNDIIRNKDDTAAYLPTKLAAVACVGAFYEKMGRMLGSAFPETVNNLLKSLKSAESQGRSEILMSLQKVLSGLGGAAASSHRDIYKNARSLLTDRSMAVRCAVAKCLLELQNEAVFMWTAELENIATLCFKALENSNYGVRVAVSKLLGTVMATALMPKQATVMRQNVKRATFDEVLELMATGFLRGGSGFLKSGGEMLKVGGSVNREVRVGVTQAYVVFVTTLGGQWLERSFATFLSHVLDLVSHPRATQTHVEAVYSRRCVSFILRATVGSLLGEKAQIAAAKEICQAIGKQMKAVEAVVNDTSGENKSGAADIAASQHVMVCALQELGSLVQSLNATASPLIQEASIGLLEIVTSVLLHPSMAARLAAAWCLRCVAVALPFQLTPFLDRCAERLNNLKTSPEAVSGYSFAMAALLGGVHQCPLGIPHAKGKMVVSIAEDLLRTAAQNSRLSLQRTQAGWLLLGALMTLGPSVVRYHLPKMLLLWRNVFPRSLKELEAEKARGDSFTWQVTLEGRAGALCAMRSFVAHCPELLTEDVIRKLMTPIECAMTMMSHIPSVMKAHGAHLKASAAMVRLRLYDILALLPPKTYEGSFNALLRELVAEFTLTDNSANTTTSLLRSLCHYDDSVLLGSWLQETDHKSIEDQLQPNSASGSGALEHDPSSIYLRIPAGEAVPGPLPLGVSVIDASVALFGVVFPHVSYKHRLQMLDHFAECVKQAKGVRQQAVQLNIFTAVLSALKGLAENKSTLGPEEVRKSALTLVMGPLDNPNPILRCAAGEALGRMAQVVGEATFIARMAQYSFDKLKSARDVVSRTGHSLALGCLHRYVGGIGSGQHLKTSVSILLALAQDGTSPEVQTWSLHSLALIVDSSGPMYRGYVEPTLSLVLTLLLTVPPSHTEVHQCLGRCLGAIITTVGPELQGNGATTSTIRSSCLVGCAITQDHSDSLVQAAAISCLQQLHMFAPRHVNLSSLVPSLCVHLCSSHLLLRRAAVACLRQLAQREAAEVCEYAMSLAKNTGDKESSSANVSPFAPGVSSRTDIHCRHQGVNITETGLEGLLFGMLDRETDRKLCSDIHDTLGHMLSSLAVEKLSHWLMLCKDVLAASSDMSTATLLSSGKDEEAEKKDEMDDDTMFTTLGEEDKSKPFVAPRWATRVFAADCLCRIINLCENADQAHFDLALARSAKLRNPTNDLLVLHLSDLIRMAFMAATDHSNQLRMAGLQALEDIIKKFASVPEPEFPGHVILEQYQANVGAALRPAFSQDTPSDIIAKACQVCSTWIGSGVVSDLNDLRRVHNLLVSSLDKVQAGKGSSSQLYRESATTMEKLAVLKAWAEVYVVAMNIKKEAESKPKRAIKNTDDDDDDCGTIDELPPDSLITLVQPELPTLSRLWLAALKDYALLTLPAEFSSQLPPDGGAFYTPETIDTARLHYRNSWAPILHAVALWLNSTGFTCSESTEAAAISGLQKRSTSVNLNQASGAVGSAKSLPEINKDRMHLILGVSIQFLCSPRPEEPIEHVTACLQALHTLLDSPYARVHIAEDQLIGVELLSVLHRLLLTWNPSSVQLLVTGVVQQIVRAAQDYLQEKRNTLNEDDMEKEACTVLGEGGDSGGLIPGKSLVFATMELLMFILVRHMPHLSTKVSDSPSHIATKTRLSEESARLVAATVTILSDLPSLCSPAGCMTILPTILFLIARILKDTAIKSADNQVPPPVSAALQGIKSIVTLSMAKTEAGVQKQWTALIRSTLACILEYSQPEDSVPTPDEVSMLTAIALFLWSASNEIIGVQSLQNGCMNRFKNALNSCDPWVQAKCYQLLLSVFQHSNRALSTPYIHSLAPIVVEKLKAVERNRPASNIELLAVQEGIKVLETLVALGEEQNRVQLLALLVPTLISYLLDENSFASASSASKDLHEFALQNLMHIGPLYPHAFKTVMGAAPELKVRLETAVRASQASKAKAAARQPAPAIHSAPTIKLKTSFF
Chain of UniProt P04035 (P04035 whole entry, looked up): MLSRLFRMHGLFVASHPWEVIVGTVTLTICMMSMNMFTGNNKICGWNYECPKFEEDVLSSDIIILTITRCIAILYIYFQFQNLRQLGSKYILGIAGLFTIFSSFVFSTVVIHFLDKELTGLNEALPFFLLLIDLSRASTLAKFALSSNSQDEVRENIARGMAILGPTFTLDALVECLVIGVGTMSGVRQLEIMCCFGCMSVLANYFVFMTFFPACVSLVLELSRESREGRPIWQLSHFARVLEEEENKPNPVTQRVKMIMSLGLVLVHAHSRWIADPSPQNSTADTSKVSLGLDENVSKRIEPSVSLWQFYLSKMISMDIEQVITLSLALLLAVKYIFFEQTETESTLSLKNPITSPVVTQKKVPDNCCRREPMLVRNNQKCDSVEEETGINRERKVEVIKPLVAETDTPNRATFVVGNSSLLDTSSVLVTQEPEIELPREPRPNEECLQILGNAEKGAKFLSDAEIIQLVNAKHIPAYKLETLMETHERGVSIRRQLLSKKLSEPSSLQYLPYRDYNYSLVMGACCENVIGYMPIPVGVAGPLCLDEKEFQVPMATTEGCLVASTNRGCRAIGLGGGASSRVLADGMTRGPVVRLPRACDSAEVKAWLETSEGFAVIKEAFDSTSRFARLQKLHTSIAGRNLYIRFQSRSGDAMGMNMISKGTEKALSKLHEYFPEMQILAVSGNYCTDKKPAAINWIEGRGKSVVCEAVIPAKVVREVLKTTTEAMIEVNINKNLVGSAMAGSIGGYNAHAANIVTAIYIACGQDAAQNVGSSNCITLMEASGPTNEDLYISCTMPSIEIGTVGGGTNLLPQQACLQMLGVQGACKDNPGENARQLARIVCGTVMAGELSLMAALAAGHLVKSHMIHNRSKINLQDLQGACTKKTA
Chain of UniProt P09211 (P09211 whole entry, looked up): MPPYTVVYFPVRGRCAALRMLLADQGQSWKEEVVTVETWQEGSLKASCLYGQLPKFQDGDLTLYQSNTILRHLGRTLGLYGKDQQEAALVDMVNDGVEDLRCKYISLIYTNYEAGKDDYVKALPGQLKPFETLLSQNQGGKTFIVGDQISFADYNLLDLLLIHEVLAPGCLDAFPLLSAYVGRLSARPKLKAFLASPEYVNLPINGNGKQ
Chain of UniProt Q13907 (Q13907 whole entry, looked up): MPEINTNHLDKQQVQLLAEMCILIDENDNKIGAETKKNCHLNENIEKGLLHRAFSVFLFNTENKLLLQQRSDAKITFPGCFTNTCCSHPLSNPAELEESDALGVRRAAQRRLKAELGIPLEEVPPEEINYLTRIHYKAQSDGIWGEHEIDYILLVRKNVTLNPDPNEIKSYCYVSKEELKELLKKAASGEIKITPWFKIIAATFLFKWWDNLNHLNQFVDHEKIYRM
Chain of UniProt Q7Z4H3 (Q7Z4H3 whole entry, looked up): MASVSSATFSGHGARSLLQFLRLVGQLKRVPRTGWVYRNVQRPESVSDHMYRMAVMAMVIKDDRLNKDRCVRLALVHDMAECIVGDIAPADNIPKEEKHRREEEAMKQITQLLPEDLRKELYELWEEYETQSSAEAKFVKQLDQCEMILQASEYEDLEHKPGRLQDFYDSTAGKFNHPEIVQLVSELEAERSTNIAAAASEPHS
Chain of UniProt Q9H4G4 (Q9H4G4 whole entry, looked up): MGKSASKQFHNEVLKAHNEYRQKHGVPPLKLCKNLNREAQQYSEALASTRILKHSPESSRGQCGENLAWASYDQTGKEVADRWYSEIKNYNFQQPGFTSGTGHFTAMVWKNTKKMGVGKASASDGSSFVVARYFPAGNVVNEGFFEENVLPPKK

| Target | log2 fold change (erlotinib) | log2 fold change [1] | log2 fold change [2] | log2 fold change [3] | log2 fold change [4] | log2 fold change [5] | log2 fold change [6] | log2 fold change [7] | log2 fold change [8] | log2 fold change [9] |
| --- | --- | --- | --- | --- | --- | --- | --- | --- | --- | --- |
| GSTP1 (UniProt P09211) | 0.021 | 0.038 | 0.013 | -0.016 | 0.041 | 0.037 | 0.014 | 0.005 | 0.021 | 0.057 |
| IFRD1 (UniProt O00458) | 0.226 | -0.021 | -0.124 | -0.008 | 0.134 | 0.199 | -0.013 | 0.068 | 0.042 | -0.04 |
| GATD1 (UniProt Q8NB37) | 0.028 | -0.006 | 0.111 | -0.012 | 0.057 | 0.007 | -0.01 | 0.047 | -0.006 | 0.098 |
| GCLM (UniProt P48507) | -0.054 | 0.199 | 0.014 | -0.019 | -0.078 | 0.088 | -0.006 | 0.064 | -0.008 | -0.035 |
| HEATR5B (UniProt Q9P2D3) | -0.009 | 0.059 | -0.128 | 0.025 | -0.067 | 0.004 | 0.007 | 0.05 | -0.026 | 0.043 |
| GLIPR2 (UniProt Q9H4G4) | 0.039 | 0.054 | -0.035 | 0.15 | 0.023 | -0.019 | -0.062 | -0.028 | 0.045 | -0.058 |
| HNRNPUL2 (UniProt Q1KMD3) | -0.054 | -0.08 | -0.138 | -0.015 | -0.057 | 0.012 | -0.056 | -0.014 | 0.011 | -0.102 |
| GDI1 (UniProt P31150) | -0.009 | 0.025 | 0.03 | 0.014 | 0.007 | 0.007 | -0.021 | -0.001 | 0.015 | 0.008 |
| HBQ1 (UniProt P09105) | -0.007 | -0.021 | 0.33 (active) | 0.03 | 0.059 | 0.011 | 0.051 | -0.021 | -0.093 | 0.026 |
| GDPD1 (UniProt Q8N9F7) | 0.077 | 0.024 | -0.061 | -0.018 | -0.015 | 0.01 | 0.048 | -0.018 | -0.037 | 0.024 |
| GTF2E2 (UniProt P29084) | 0.028 | 0.137 | 0.048 | -0.001 | 0.09 | 0.003 | -0.002 | 0.03 | -0.03 | -0.13 |
| HDDC2 (UniProt Q7Z4H3) | -0.014 | 0.059 | 0.039 | 0.018 | -0.072 | 0.034 | 0.292 (active) | 0.024 | -0.039 | 0.076 |
| FUT8 (UniProt Q9BYC5) | -0.036 | 0.019 | -0.07 | -0.12 | -0.145 | -0.055 | -0.004 | -0.038 | 0.045 | -0.038 |
| H2AZ1 (UniProt P0C0S5) | -0.025 | -0.13 | -0.554 | -0.014 | -0.087 | 0.169 | -0.189 | 0.036 | 0.07 | 0.037 |
| HK2 (UniProt P52789) | -0.068 | 0.037 | 0.051 | 0 | 0.028 | -0.015 | 0.005 | -0.017 | 0.009 | 0.023 |
| HSPA8 (UniProt P11142) | -0.016 | -0.031 | 0.01 | -0.014 | 0 | 0 | -0.003 | -0.088 | 0.009 | 0.017 |

| Target | log2 fold change (erlotinib) | log2 fold change [1] | log2 fold change [2] | log2 fold change [3] | log2 fold change [4] | log2 fold change [5] | log2 fold change [6] | log2 fold change [7] | log2 fold change [8] | log2 fold change [9] |
| --- | --- | --- | --- | --- | --- | --- | --- | --- | --- | --- |
| FLNA (UniProt P21333) | 0.022 | 0.072 | -0.002 | -0.032 | -0.022 | 0.005 | 0.013 | -0.017 | -0.018 | -0.133 |
| FUCA1 (UniProt P04066) | 0.01 | 0.024 | 0.049 | -0.007 | 0.031 | -0.004 | -0.004 | 0.044 | 0.012 | 0.018 |
| FOXK1 (UniProt P85037) | 0.113 | 0 | 0.054 | -0.307 | 0.425 | 0.355 | -0.075 | 0.61 | 0.394 | 0.352 |
| GCDH (UniProt Q92947) | 0.016 | -0.078 | 0.045 | -0.273 (active) | 0.081 | -0.011 | 0.082 | 0.048 | -0.011 | 0.039 |
| HBA1 (UniProt P69905) | -0.058 | 0.048 | 0.215 | 0.063 | 0.104 | 0.023 | 0.123 | -0.026 | -0.105 | 0.031 |
| IDI1 isoform 2 (UniProt Q13907) | 0.004 | -0.313 (active) | 0.03 | -0.012 | -0.033 | -0.004 | -0.038 | 0.034 | -0.02 | 0.002 |
| FKBP7 (UniProt Q9Y680) | -0.027 | -0.027 | 0.005 | 0.037 | 0 | 0.081 | -0.037 | -0.042 | 0.039 | 0.048 |
| FEN1 (UniProt P39748) | 0.126 | 0.098 | 0.091 | 0.026 | 0.172 | 0.003 | 0.118 | 0.026 | 0.007 | -0.068 |
| GTF3C5 isoform 3 (UniProt Q9Y5Q8) | 0.085 | 0.293 | -0.078 | -0.049 | -0.413 (active) | -0.056 | -0.089 | 0.079 | -0.067 | -0.038 |
| HMOX2 (UniProt P30519) | 0.065 | 0.057 | 0.039 | -0.038 | 0.024 | -0.023 | 0.03 | 0.032 | -0.04 | 0.016 |
| IFNGR1 (UniProt P15260) | 0.256 | 0.003 | 0.156 | -0.208 | -0.033 | -0.033 | -0.066 | -0.035 | 0.048 | 0.247 |
| FBXO7 (UniProt Q9Y3I1) | 0.039 | 0.033 | 0.014 | -0.055 | 0.033 | -0.038 | 0.001 | -0.014 | 0.005 | 0 |
| GTF2A1 (UniProt P52655) | -0.011 | -0.052 | 0.001 | -0.011 | -0.094 | 0.034 | -0.021 | -0.029 | -0.024 | 0.036 |
| HMGCR isoform 3 (UniProt P04035) | -0.089 | 0.025 | -0.001 | 0.032 | -0.038 | 0.101 | -0.033 | -0.137 | -0.081 | 0 |
| GLA (UniProt P06280) | 0.016 | 0.019 | -0.018 | -0.021 | -0.018 | -0.017 | -0.034 | -0.032 | 0.026 | 0.045 |
| GTF2H3 (UniProt Q13889) | -0.002 | 0.041 | -0.115 | 0.051 | 0.027 | -0.017 | 0.014 | 0.012 | -0.004 | 0.044 |
